{"source": "PubChem BioAssay (Tox21)", "note": "Records with an inconclusive call do not appear. A number with no mark means an inactive call. Activity calls are given as the source filed them. Calls come from the whole dose curve; as a rule, active = well fitted cell-killing curve with a large enough effect in the repeat runs; inconclusive = weak or mixed curves; inactive = flat fitted curve, though single readings scatter. % is set by controls: 0 for no effect and ±100 for the full control effect; potency is the fitted concentration of half-maximal effect."}
{"assay": "qHTS assay to identify small molecule antagonists of the estrogen related receptor (ERR) signaling pathway from Tox21 library - cell viability counter screen (AID 1224834); note: nearly all actives have a fitted effect of over 30% in size", "conditions": "ERR reporter cells viability, CellTiter-Fluor, 17.5 h; series mostly up to 92.4 µM; viability change, negative = cytotoxic: at the top concentration", "from_the_text": "National Center for Advancing Translational Sciences [NCATS]\nNIH Chemical Genomics Center [NCGC]\nU.S. Environmental Protection Agency [EPA]\nNational Institutes of Environmental Health Sciences [NIEHS]\nNational Toxicology Program [NTP]\nU.S. Food and Drug Administration [FDA]\nEstrogen related receptors (ERRs), the first orphan nuclear receptors discovered, play an important role in the control of cellular energy metabolism. ERRs are required for high-energy production in response to the environmental challenges. ERR-alpha was also identified as an adverse marker for breast cancer progression; ERR-alpha-positive tumors have a poor prognosis. To screen and to identify environmental compounds that perturb the ERR signaling pathways could provide valuable information for potential therapeutic or preventive measures in the treatment of metabolic disease. To differentiate true ERR antagonists or agonist from cytotoxic substances, the assay is multiplexed with cell viability assay.\nTox21 Assay Protocol Summary:\nThe ERR cells were dispensed at 2,000 cells/5 ul/well in 1536-well white plates using a Multidrop dispenser. After the assay plates were incubated at a 37 C/5% CO2 incubator for 6 hours, 23 nL of compounds dissolved in DMSO, positive and negative controls or DMSO only was transferred to the assay plate by a pin tool. The plates were incubated at 37 C for 17.5 hours. 1 ul/well of CellTiter-Fluor reagent was added into the assay plates using a Flying Reagent Dispenser. After 30-minute incubation at 37 C/5% CO2, the fluorescence intensity in the plates was measured using a ViewLux plate reader."}
{"smiles": "O=C1CC[C@H](C(=O)N2CCCCC2)N1", "viability change, negative = cytotoxic": "4.88% [at 42.5 µM]"}
{"smiles": "CCC(=O)c1ccc(O)cc1", "viability change, negative = cytotoxic": "4.14% [at 42.5 µM]"}
{"smiles": "Cc1nc([N+](=O)[O-])cn1-c1ccc([N+](=O)[O-])cc1", "viability change, negative = cytotoxic": "4.42% [at 42.5 µM]"}
{"smiles": "CC(C)(C)c1ccc(C=O)cc1", "viability change, negative = cytotoxic": "1.09%"}
{"smiles": "CN(C1CCCCC1)S(=O)(=O)c1ccccc1N", "viability change, negative = cytotoxic": "-2.18%"}
{"smiles": "Cc1cccc(NC(=S)N(C)C)c1", "viability change, negative = cytotoxic": "-13.9%"}
{"smiles": "OC[C@@H](O)[C@H](O)[C@@H](O)[C@@H](O)CO", "viability change, negative = cytotoxic": "2.72%"}
{"smiles": "CC(C)COC(=O)CCCCC(=O)OCC(C)C", "viability change, negative = cytotoxic": "5.43%"}
{"smiles": "CC(C)CCC(=O)CCC(C)C", "viability change, negative = cytotoxic": "-0.916%"}
{"smiles": "Nc1cc(Cl)cc(S(=O)(=O)O)c1O", "viability change, negative = cytotoxic": "2.96%"}
{"smiles": "CCCCCCCCCCCCCCCCI", "viability change, negative = cytotoxic": "1.65% [at 19 µM]"}
{"smiles": "CC(C)C(=O)c1ccccc1", "viability change, negative = cytotoxic": "0.941%"}
{"smiles": "CCCCCCCC/C=C\\CCCCCCCC(=O)OC[C@@H](O)[C@H]1OC[C@H](O)[C@H]1O", "viability change, negative = cytotoxic": "1.71%"}
{"smiles": "COc1ccc(/C=N/NC(=O)c2ccncc2)cc1OC", "viability change, negative = cytotoxic": "6.38% [at 42.5 µM]"}
{"smiles": "O=S(=O)(O)SSS(=O)(=O)O", "viability change, negative = cytotoxic": "-3.26%"}
{"smiles": "CC(=O)c1ccc2c(c1)CCCC2", "viability change, negative = cytotoxic": "-5.36%"}
{"smiles": "CCC(C)N", "note": "(stereo not given)", "viability change, negative = cytotoxic": "1.86%"}
{"smiles": "CCOC(=O)CCCCCCCCC(=O)OCC", "viability change, negative = cytotoxic": "1.99%"}
{"smiles": "Cc1cc(C)cc([N+](=O)[O-])c1", "viability change, negative = cytotoxic": "3.08%"}
{"smiles": "CCOC(=O)CC#N", "viability change, negative = cytotoxic": "-2.4%"}
{"smiles": "FC(F)(F)/C(=N\\OCC1OCCO1)c1ccc(Cl)cc1", "viability change, negative = cytotoxic": "0.418%"}
{"smiles": "NS(=O)(=O)c1ccc(Cl)c(S(N)(=O)=O)c1", "viability change, negative = cytotoxic": "3.84% [at 42.5 µM]"}
{"smiles": "F[Si-2](F)(F)(F)(F)F", "viability change, negative = cytotoxic": "-0.172%"}
{"smiles": "C=CCOc1c(Br)cc(C(C)(C)c2cc(Br)c(OCC=C)c(Br)c2)cc1Br", "viability change, negative = cytotoxic": "3.34% [at 42.5 µM]"}
{"smiles": "COCC(=O)Nc1c(I)c(C(=O)NCC(O)CO)c(I)c(C(=O)N(C)CC(O)CO)c1I", "note": "(stereo not given)", "viability change, negative = cytotoxic": "0.794% [at 42.5 µM]"}
{"smiles": "O=C(/C=C/c1ccccc1)NCCO", "viability change, negative = cytotoxic": "0.332% [at 42.5 µM]"}
{"smiles": "C=CCCCCCCCCCCC", "viability change, negative = cytotoxic": "0.22% [at 8.39 µM]"}
{"smiles": "O=C(c1ccc2c(c1)C(=O)OC2=O)c1ccc2c(c1)C(=O)OC2=O", "viability change, negative = cytotoxic": "1.3%"}
{"smiles": "CCCOCCOCCOCCO", "viability change, negative = cytotoxic": "-3.73%"}
{"smiles": "COc1cc2c3cc1Oc1cc(ccc1O)C[C@@H]1c4c(cc(OC)c(O)c4Oc4ccc(cc4)C[C@@H]3N(C)CC2)CC[N+]1(C)C", "viability change, negative = cytotoxic": "5.81% [at 42.5 µM]"}
{"smiles": "Cc1ccccc1OCC1CO1", "note": "(stereo not given)", "viability change, negative = cytotoxic": "8.85%"}
{"smiles": "CCCCCC1Nc2cc(C(F)(F)F)c(S(N)(=O)=O)cc2S(=O)(=O)N1", "note": "(stereo not given)", "viability change, negative = cytotoxic": "-0.705% [at 42.5 µM]"}
{"smiles": "CC1=NN(c2ccc(S(=O)(=O)O)cc2)C(=O)C1N=Nc1ccccc1", "note": "(stereo not given)", "Potency": "54.5 µM (active)"}
{"smiles": "CN(C)CCCNCCC#N", "viability change, negative = cytotoxic": "1.35%"}
{"smiles": "CN[C@@H]1[C@H](O)[C@H](NC)[C@H]2O[C@@]3(O)C(=O)C[C@@H](C)O[C@H]3O[C@@H]2[C@H]1O", "viability change, negative = cytotoxic": "0.055% [at 42.5 µM]"}
{"smiles": "CN[C@@H]1[C@@H](O)[C@@H](O[C@@H]2[C@H](O)[C@H](O[C@H]3OC(CN)=CC[C@H]3N)[C@@H](N)C[C@H]2N)OCC1(C)O", "note": "(stereo not given in full)", "viability change, negative = cytotoxic": "0.146% [at 42.5 µM]"}
{"smiles": "CC(=O)OC(C)c1ccccc1", "note": "(stereo not given)", "viability change, negative = cytotoxic": "5.43%"}
{"smiles": "CCOC(=O)C(=O)c1csc(NC=O)n1", "viability change, negative = cytotoxic": "3.09% [at 42.5 µM]"}
{"smiles": "C[C@H](CCC(=O)NCC(=O)O)[C@H]1CC[C@H]2[C@@H]3[C@H](O)C[C@@H]4C[C@H](O)CC[C@]4(C)[C@H]3C[C@H](O)[C@]12C", "viability change, negative = cytotoxic": "-3.95%"}
{"smiles": "NCCc1ccn[nH]1", "viability change, negative = cytotoxic": "5.45% [at 42.5 µM]"}
